The source of these data is PubChem BioAssay (EPA / NIEHS).

Records with an inconclusive call do not appear. Where a structure was tested more than once in an assay, its records may differ in their call. Activity calls are given as the source filed them. The calls were made as follows, unless noted: active = hit-call score of the fitted dose curve at least 0.9, where 1 is the maximum; inconclusive = response in the unintended direction; inactive = score below 0.9.

human Thyroid hormone Receptor alpha (TRa), THRA (gene 7067), sequence (P10827 whole entry, looked up): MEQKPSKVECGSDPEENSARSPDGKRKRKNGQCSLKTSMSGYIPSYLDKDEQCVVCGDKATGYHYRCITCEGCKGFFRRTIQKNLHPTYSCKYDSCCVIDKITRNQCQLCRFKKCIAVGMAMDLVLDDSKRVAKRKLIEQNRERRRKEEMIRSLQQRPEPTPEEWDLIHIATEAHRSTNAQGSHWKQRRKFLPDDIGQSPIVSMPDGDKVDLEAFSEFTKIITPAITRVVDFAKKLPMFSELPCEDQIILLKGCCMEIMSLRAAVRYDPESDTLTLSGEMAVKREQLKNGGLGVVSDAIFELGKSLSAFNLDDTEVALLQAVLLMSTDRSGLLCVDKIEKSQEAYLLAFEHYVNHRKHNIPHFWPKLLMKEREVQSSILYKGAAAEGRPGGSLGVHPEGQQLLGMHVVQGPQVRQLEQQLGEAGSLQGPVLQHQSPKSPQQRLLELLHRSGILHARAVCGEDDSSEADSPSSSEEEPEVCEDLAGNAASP
human Thyroid hormone Receptor beta (TRb), THRB (gene 7068), sequence (P10828 whole entry, looked up): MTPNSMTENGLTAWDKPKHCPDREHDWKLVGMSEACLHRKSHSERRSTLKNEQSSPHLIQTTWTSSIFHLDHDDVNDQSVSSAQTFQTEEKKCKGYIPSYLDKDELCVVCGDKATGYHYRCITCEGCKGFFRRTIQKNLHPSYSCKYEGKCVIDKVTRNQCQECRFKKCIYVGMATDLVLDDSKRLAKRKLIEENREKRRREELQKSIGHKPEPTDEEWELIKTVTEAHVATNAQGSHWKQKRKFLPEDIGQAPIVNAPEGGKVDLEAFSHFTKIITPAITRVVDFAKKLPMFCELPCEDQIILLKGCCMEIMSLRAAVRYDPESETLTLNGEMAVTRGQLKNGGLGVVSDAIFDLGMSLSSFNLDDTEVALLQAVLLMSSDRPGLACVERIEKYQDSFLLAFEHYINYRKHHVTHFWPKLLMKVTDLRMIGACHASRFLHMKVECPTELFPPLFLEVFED

The first assay addresses human Thyroid hormone Receptor alpha (TRa), THRA (gene 7067) (UniProt P10827). The experiment in a line: ATG_hTRa_XSP2: Attagene TRANS-FACTORIAL Multi-Species (XSP2) HepG2 Assay for human Thyroid hormone Receptor alpha (TRa) (AID 2283838).
Settings: not given
The gist of the method:
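HepG2 cells transiently transfected with multiplexed GAL4-UAS reporter units and exogenous NR-GAL4 chimeras; 24 h chemical exposure with 3 nM 6-alpha-fluorotestosterone and 1.5 nM norgestrel present. Reporter mRNA measured by RT-PCR, FAM labelling, HpaI digestion, capillary electrophoresis; gain-of-signal versus DMSO.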
In the case of `Oc1ccc2cc(SSc3ccc4cc(O)ccc4c3)ccc2c1`, the AC50 is 132 µM (active) and the result was inactive.

As for `OCc1cccc(Oc2ccccc2)c1`, the outcome was inactive. As to `BrCc1cccc(Oc2ccccc2)c1`, the molecule was called inactive. `Cc1cc(=O)oc2cc(N(C)C)ccc12`: the result was inactive. On the same count and under the same terms, next, `Clc1ccc(C(c2ccccc2Cl)C(Cl)Cl)cc1` (stereo not drawn): “inactive”; `O=c1c(O)c(-c2ccc(O)cc2)oc2cc(O)cc(O)c12`: “inactive”.

The next assay deals with frog Thyroid hormone Receptor alpha (TRa), thra-a (gene 397942) (UniProt P15204). Kind of assay: ATG_frTRa_XSP2: Attagene TRANS-FACTORIAL Multi-Species (XSP2) HepG2 Assay for frog Thyroid hormone Receptor alpha (TRa) (AID 2283839).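 As to AC50: AC50 reflects induction of frog TRa-driven reporter mRNA above DMSO baseline.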
frog Thyroid hormone Receptor alpha (TRa), thra-a (gene 397942), sequence (P15204 whole entry, looked up): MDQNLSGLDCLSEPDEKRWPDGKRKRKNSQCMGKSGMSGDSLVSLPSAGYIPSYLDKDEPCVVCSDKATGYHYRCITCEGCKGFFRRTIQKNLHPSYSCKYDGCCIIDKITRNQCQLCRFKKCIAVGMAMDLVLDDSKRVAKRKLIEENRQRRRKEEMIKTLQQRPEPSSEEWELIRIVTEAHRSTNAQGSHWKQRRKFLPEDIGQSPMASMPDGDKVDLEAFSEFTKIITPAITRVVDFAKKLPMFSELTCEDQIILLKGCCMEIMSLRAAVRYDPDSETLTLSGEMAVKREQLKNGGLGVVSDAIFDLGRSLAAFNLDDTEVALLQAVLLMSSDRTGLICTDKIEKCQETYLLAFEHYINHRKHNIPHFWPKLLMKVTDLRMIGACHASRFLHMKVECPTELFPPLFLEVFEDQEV
Settings: not given
The essentials:
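HepG2 cells transiently transfected with multiplexed GAL4-UAS reporter units expressing chimeric frog TRα-Gal4; reporter mRNA read 24 h after dosing by RT-PCR, FAM-labelled primer extension, HpaI digest and capillary electrophoresis. Gain of signal fitted versus DMSO.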
In the case of `Oc1ccc2cc(SSc3ccc4cc(O)ccc4c3)ccc2c1`, the concentration at half-maximal activity (AC50) is 160 µM (active) and the molecule was called inactive.

For the molecule `OCc1cccc(Oc2ccccc2)c1`, the result was inactive. For `BrCc1cccc(Oc2ccccc2)c1`, the outcome was inactive. For `Cc1cc(=O)oc2cc(N(C)C)ccc12`, the outcome was inactive. `CCCCC(CC)COC(=O)c1ccc(O)cc1` (stereo not drawn): the call was inactive. On to `Clc1ccc(C(c2ccccc2Cl)C(Cl)Cl)cc1` (stereo not drawn), for which the molecule was classed as inactive. On to `O=c1c(O)c(-c2ccc(O)cc2)oc2cc(O)cc(O)c12`, for which the result was inactive.

A further assay has as its target human Thyroid hormone Receptor beta (TRb), THRB (gene 7068) (UniProt P10828). Kind of assay: ATG_hTRb_XSP2: Attagene TRANS-FACTORIAL Multi-Species (XSP2) HepG2 Assay for human Thyroid hormone Receptor beta (TRb) (AID 2283840).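 Also: actives raise reporter mRNA so potency reflects agonist-like gain of signal.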
Settings: not given
The gist of the method: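 HepG2 cells were transiently transfected with GAL4-UAS multiplexed reporter units expressing chimeric NR-Gal4 proteins, dosed 24 h; reporter mRNA was quantified by RT-PCR, fluorescent labeling, HpaI digestion and capillary electrophoresis, fitted for gain of signal versus DMSO.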
In the case of `Oc1ccc2cc(SSc3ccc4cc(O)ccc4c3)ccc2c1`, the AC50 was 100 µM (active) and the outcome was inactive. Regarding `OCc1cccc(Oc2ccccc2)c1`, the molecule was called inactive. The same measure, in the same setting: next, `BrCc1cccc(Oc2ccccc2)c1`: “inactive”. For `Cc1cc(=O)oc2cc(N(C)C)ccc12`, the outcome was inactive. On the same count and under the same terms, under `CCCCC(CC)COC(=O)c1ccc(O)cc1` (stereo not drawn) stands “inactive”; under `Clc1ccc(C(c2ccccc2Cl)C(Cl)Cl)cc1` (stereo not drawn), “inactive”.

`O=c1c(O)c(-c2ccc(O)cc2)oc2cc(O)cc(O)c12`: the call was inactive.

A further assay relates to Sodium/Iodide Symporter (NIS), SLC5A5 (gene 6528). Kind of assay: CPHEA_Stoker_NIS_Inhibition_RAIU: CPHEA's Radioactive Iodide Uptake (RAIU) Assay for Sodium/Iodide Symporter (NIS) Inhibition, Stoker and Laws Labs (AID 2283841).
Settings: not given
The gist of the method:
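HEK293T cells stably expressing human NIS (hNIS-HEK293T-EPA) were exposed to test chemicals at 0.001–100uM (0.5% final DMSO) with 125I at a final 329pM in HBSS/10mM HEPES pH 7.4. After 2 hours at room temperature and ice-cold washes, intracellular 125I was counted as CPM and normalized to DMSO wells.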
Regarding `CCc1cc(Cc2cc(CC)cc(C(C)(C)C)c2O)c(O)c(C(C)(C)C)c1`, the result was inactive. For `O=C(CC(=O)c1ccccc1)c1ccccc1`, the outcome was inactive.

Turning to `CCCCCCCCCCCCCCN(CCO)CCO`, the outcome was inactive. In the case of `COc1ccc(N=Nc2cc(C)c(N=Nc3ccc(S(=O)(=O)O)cc3)cc2OC)cc1`, the outcome was inactive. Consider `CCCCCCCCC=CCCCCCCCC1=NCCN1CCO`, for which the result was inactive. As to `OC[C@H]1O[C@@H]2O[C@H]3[C@H](O)[C@@H](O)[C@@H](O[C@H]4[C@H](O)[C@@H](O)[C@@H](O[C@H]5[C@H](O)[C@@H](O)[C@@H](O[C@H]6[C@H](O)[C@@H](O)[C@@H](O[C@H]7[C@H](O)[C@@H](O)[C@@H](O[C@H]8[C@H](O)[C@@H](O)[C@@H](O[C@H]9[C@H](O)[C@@H](O)[C@@H](O[C@H]1[C@H](O)[C@H]2O)O[C@@H]9CO)O[C@@H]8CO)O[C@@H]7CO)O[C@@H]6CO)O[C@@H]5CO)O[C@@H]4CO)O[C@@H]3CO`, the outcome was inactive.

For the molecule `O=C(c1ccccc1)C(O)c1ccccc1` (stereo not drawn), the result was inactive. In the case of `CCCCCC(C=O)=Cc1ccccc1`, the result was inactive. Take `C=C1CC[C@H](O)C/C1=C/C=C1\CCC[C@]2(C)[C@@H]([C@H](C)/C=C/[C@H](C)C(C)C)CC[C@@H]12`: the result was inactive. Consider `CCOc1ccc(N=Nc2ccc(C=Cc3ccc(N=Nc4ccc(OCC)cc4)cc3S(=O)(=O)O)c(S(=O)(=O)O)c2)cc1`, for which the result was inactive.

With `Cc1ccc(S(=O)(=O)Oc2ccc(N=Nc3ccc(-c4ccc(N=Nc5c(O)ccc6cc(S(=O)(=O)O)cc(S(=O)(=O)O)c56)c(C)c4)cc3C)cc2)cc1`, the result was inactive. Consider `BrCc1cccc(Oc2ccccc2)c1`, for which the outcome was inactive. For `CC(CN=Cc1ccccc1O)N=Cc1ccccc1O` (stereo not drawn), the outcome was inactive. Still for that read-out and setting: under `CCCCCCC(=O)c1ccccc1` stands “inactive”. As for `CCCCC(CC)COC(=O)c1ccc(O)cc1` (stereo not drawn), the half-maximal activity concentration (AC50) was 10.4 µM (active). For `C=C(C)C(=O)OCCOC1CC2CC1C1C=CCC21` (stereo not drawn), the result was inactive. In the case of `CCc1cc(C(C)(C)C)c(O)c(C(C)(C)C)c1`, the outcome was inactive. For the molecule `O=[N+]([O-])c1ccc(O)cc1C(F)(F)F`, the outcome was inactive.

Consider `CCOC(=O)[C@@H](C)Oc1ccc(Oc2nc3ccc(Cl)cc3o2)cc1`, for which the result was inactive.

With `Clc1ccc(C(c2ccccc2Cl)C(Cl)Cl)cc1` (stereo not drawn), the result was inactive. `CCCCCCCCSCCO`: the outcome was inactive. As to `C[C@H]1O[C@@H](O[C@H]2[C@@H](O)C[C@H](O[C@H]3[C@@H](O)C[C@H](O[C@H]4CC[C@@]5(C)[C@H](CC[C@@H]6[C@@H]5C[C@@H](O)[C@]5(C)[C@@H](C7=CC(=O)OC7)CC[C@]65O)C4)O[C@@H]3C)O[C@@H]2C)C[C@H](O)[C@@H]1O`, the AC50 is 1.12 µM (active). For `O=c1c(O)c(-c2ccc(O)cc2)oc2cc(O)cc(O)c12`, the result was inactive. In the case of `[O-]n1ccccc1=S.[O-]n1ccccc1=S.[Zn+2]`, the AC50 is 18.1 µM (active). Take `CCCCCCCCCCCCN1CCCCCC1=O`: the result was inactive. Take `c1ccc(Oc2ccccc2)cc1`: the result was inactive. As for `OCC#CCO`, the outcome was inactive. With `CCCCCCCCc1ccc(S(=O)(=O)O)cc1`, the outcome was inactive.

Read-out in a further assay: not listed separately
Kind of assay: CEETOX_H295R_11DCORT_noMTC: CeeTox H295R High-throughput Steroidogenesis Assay for 11-Deoxycortisol (11DCORT), maximum tolerated concentration (MTC) filtered results only (AID 2283911; active = hit-call score of the fitted dose curve at least 0.9, where 1 is the maximum; inactive = score below 0.9). The conditions noted are these: actives raise or lower the signal. The essentials:
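HPLC-MS/MS read-out of 11-deoxycortisol after MTBE extraction of H295R medium. Cells: forskolin 10 uM pre-stimulation 48 h, chemical 48 h, 0.1% DMSO final. Bidirectional fit vs DMSO baseline; no MTC filtering.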
On to `C=C[Si]1(C)O[Si](C)(C=C)O[Si](C)(C=C)O[Si](C)(C=C)O1` (stereo not drawn), for which the molecule was called inactive. For `CC=Cc1ccc(OC)c(OC)c1`, the outcome was inactive. The same measure, in the same setting: under `COc1ccc(OC)c(N=Nc2c(O)ccc3ccccc23)c1` stands “inactive”.

Read-out in a further assay: not listed separately
Kind of assay: CEETOX_H295R_OHPREG_noMTC: CeeTox H295R High-throughput Steroidogenesis Assay for OH-Pregnenolone (OHPREG), maximum tolerated concentration (MTC) filtered results only (AID 2283912; active = hit-call score of the fitted dose curve at least 0.9, where 1 is the maximum; inactive = score below 0.9). The conditions noted are these: actives raise or lower the signal. The gist of the method:
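H295R human adrenal cells, forskolin-prestimulated (10 uM, 48 h), then exposed to test chemical in 0.1% DMSO for 48 h. 17alpha-hydroxypregnenolone in medium measured by HPLC-MS/MS after MTBE extraction; bidirectional fit versus DMSO, concentrations not MTC-filtered.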
For the molecule `C=C[Si]1(C)O[Si](C)(C=C)O[Si](C)(C=C)O[Si](C)(C=C)O1` (stereo not drawn), the outcome was inactive. With `O=C(Nc1ccc2c(O)c(N=Nc3ccc(N=Nc4ccc(S(=O)(=O)O)cc4)cc3)c(S(=O)(=O)O)cc2c1)c1ccccc1`, the outcome was inactive. Take `CC=Cc1ccc(OC)c(OC)c1`: the molecule was called inactive. On the same count and under the same terms, under `COc1ccc(OC)c(N=Nc2c(O)ccc3ccccc23)c1` stands “inactive”.
